# Reference: PubChem BioAssay AID1159580 (chemical genetic matrix, 2015)
# Hit rate of the full screen: of about 5,500 compounds, about 2,000 (36%) were called active. About 18% were inconclusive and are not listed. The list shows a part of the results. Values without a mark were called inactive. Rule as the data show it: active = normalized growth mostly below about 0.91 (no sharp cut-off); inconclusive = no clear call, values can overlap the other calls; inactive = mostly above about 0.92.
# Assay: chemical genetic growth profiling, strain panel (AID 1159580);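 also: tested at 20 µM; growth read once vehicle control cultures reached saturation at 30 °C; 1 = growth at the plate median or of vehicle wells; lower values mean less growth of the strain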
# Settings: growth OD
# [1] = S. cerevisiae deletion strains, locus YAL013W, strain DEP1, active compounds read low
# [2] = S. cerevisiae deletion strains, locus YBR229C, strain ROT2, active compounds read low
# [3] = S. cerevisiae deletion strains, locus YDL101C, strain DUN1, active compounds read low
# [4] = S. cerevisiae deletion strains, locus YDR150W, strain NUM1, active compounds read low
# [5] = S. cerevisiae deletion strains, locus YEL061C, strain CIN8, active compounds read low
# [6] = S. cerevisiae deletion strains, locus YGR078C, strain PAC10, active compounds read low
# [7] = S. cerevisiae deletion strains, locus YGR229C, strain SMI1, active compounds read low
# [8] = S. cerevisiae deletion strains, locus YHR030C, strain SLT2, active compounds read low
# [9] = S. cerevisiae deletion strains, locus YHR087W, strain rtc3, active compounds read low
# [10] = S. cerevisiae deletion strains, locus YJL187C, strain SWE1, active compounds read low
# [11] = S. cerevisiae deletion strains, locus YJR043C, strain POL32, active compounds read low
# [12] = S. cerevisiae deletion strains, locus YJR075W, strain HOC1, active compounds read low
# [13] = S. cerevisiae deletion strains, locus YKL190W, strain CNB1, active compounds read low
# [14] = S. cerevisiae deletion strains, locus YLR039C, strain RIC1, active compounds read low
# [15] = S. cerevisiae deletion strains, locus YLR058C, strain SHM2 (second series), active compounds read low
# [16] = S. cerevisiae deletion strains, locus YLR085C, strain ARP6, active compounds read low
# [17] = S. cerevisiae deletion strains, locus YLR262C, strain YPT6, active compounds read low
# [18] = S. cerevisiae deletion strains, locus YML094W, strain GIM5, active compounds read low
# [19] = S. cerevisiae deletion strains, locus YMR219W, strain ESC1, active compounds read low
# [20] = S. cerevisiae deletion strains, locus YMR263W, strain SAP30, active compounds read low
# [21] = S. cerevisiae deletion strains, locus YMR307W, strain GAS1, active compounds read low
# [22] = S. cerevisiae deletion strains, locus YNL153C, strain GIM3, active compounds read low
# [23] = S. cerevisiae deletion strains, locus YNL298W, strain CLA4 (second series), active compounds read low
# [24] = S. cerevisiae deletion strains, locus YNL322C, strain KRE1, active compounds read low
# [25] = S. cerevisiae deletion strains, locus YNR030W, strain Alg12, active compounds read low
# [26] = S. cerevisiae deletion strains, locus YPL055C, strain LGE1, active compounds read low
# [27] = S. cerevisiae deletion strains, locus YPL241C, strain CIN2, active compounds read low
# [28] = S. cerevisiae deletion strains, locus YPR135W, strain CTF4, active compounds read low
# [29] = S. cerevisiae strains, strain wild type, active compounds read low
# [30] = S. cerevisiae deletion strains, locus YDL134C, strain PPH21, active compounds read low
# [31] = S. cerevisiae deletion strains, locus YNL128W, strain TEP1, active compounds read low
smiles,measurement,setting,value
O=C(COC(=O)c1ccccc1Nc1ccccc1)c1ccc(Cl)cc1,normalized growth,[1],0.978
same,normalized growth,[2],0.99
same,normalized growth,"S. cerevisiae deletion strains, locus YCL061C, strain MRC1, active compounds read low",0.993
same,normalized growth,[3],0.986
same,normalized growth,[4],0.9
same,normalized growth,[5],0.993
same,normalized growth,[6],0.982
same,normalized growth,[7],0.98
same,normalized growth,[8],1.01
same,normalized growth,[9],0.974
same,normalized growth,[10],0.997
same,normalized growth,[11],0.98
same,normalized growth,[12],1
same,normalized growth,[13],0.988
same,normalized growth,[14],0.944
same,normalized growth,[15],0.992
same,normalized growth,[16],1.02
same,normalized growth,[17],0.987
same,normalized growth,[18],0.956
same,normalized growth,[19],0.988
same,normalized growth,[20],0.927
same,normalized growth,[21],0.987
same,normalized growth,[22],0.993
same,normalized growth,[23],1
same,normalized growth,[24],0.966
same,normalized growth,[25],0.99
same,normalized growth,"S. cerevisiae deletion strains, locus YOL006C, strain TOP1, active compounds read low",0.964
same,normalized growth,[26],0.921
same,normalized growth,[27],0.9
same,normalized growth,[28],1.01
same,normalized growth,[29],0.985
O=C(/C=N\Nc1ccccc1)Nc1ccccc1C(=O)O,normalized growth,[1],0.975
same,normalized growth,[2],0.98
same,normalized growth,[3],0.99
same,normalized growth,[30],0.99
same,normalized growth,[4],0.883
same,normalized growth,[5],0.986
same,normalized growth,[6],0.92 (active)
same,normalized growth,[7],1.02
same,normalized growth,[8],0.716
same,normalized growth,[9],0.92
same,normalized growth,[10],0.983
same,normalized growth,[11],0.989
same,normalized growth,[12],0.953
same,normalized growth,[14],0.297 (active)
same,normalized growth,[15],0.97
same,normalized growth,[16],0.666 (active)
same,normalized growth,[17],0.242 (active)
same,normalized growth,[18],0.922
same,normalized growth,[19],0.976
same,normalized growth,[22],0.965
same,normalized growth,[23],0.93
same,normalized growth,[24],0.982
same,normalized growth,[25],0.958
same,normalized growth,[26],0.86
same,normalized growth,[27],0.792 (active)
same,normalized growth,[28],0.812
O=C(COC(=O)c1ccccc1Nc1cccc(F)c1)c1ccccc1,normalized growth,[1],0.98
same,normalized growth,[2],0.994
same,normalized growth,[3],1.01
same,normalized growth,[30],0.997
same,normalized growth,[4],1.01
same,normalized growth,[5],0.989
same,normalized growth,[6],0.982
same,normalized growth,[8],0.93
same,normalized growth,[9],1
same,normalized growth,[11],0.986
same,normalized growth,[12],1.03
same,normalized growth,[13],0.989
same,normalized growth,[14],1.01
same,normalized growth,[15],0.989
same,normalized growth,[16],0.916
same,normalized growth,[17],1.02
same,normalized growth,[18],0.996
same,normalized growth,[19],0.997
same,normalized growth,[20],0.997
same,normalized growth,[21],0.882
same,normalized growth,[31],0.987
same,normalized growth,[22],0.99
same,normalized growth,[23],0.97
same,normalized growth,[24],0.981
same,normalized growth,[25],0.978
same,normalized growth,[26],1.01
same,normalized growth,[27],0.96
same,normalized growth,[28],1.01
COC(=O)Oc1ccccc1C(=O)O,normalized growth,[1],1.02
same,normalized growth,"S. cerevisiae deletion strains, locus YBR021W, strain FUR4, active compounds read low",0.976
same,normalized growth,[2],1.01
same,normalized growth,"S. cerevisiae deletion strains, locus YCL029C, strain bik1, active compounds read low",1.01
same,normalized growth,"S. cerevisiae deletion strains, locus YDL035C, strain GPR1, active compounds read low",0.995
same,normalized growth,"S. cerevisiae deletion strains, locus YDL074C, strain BRE1, active compounds read low",1.04
same,normalized growth,[3],1.02
same,normalized growth,[30],0.991
same,normalized growth,"S. cerevisiae deletion strains, locus YDL185W, strain tfp1, active compounds read low",1.01
same,normalized growth,"S. cerevisiae deletion strains, locus YDL192W, strain arf1, active compounds read low",1.02
same,normalized growth,"S. cerevisiae deletion strains, locus YDR101C, strain arx1, active compounds read low",1.01
same,normalized growth,"S. cerevisiae deletion strains, locus YDR162C, strain NBP2, active compounds read low",0.99
same,normalized growth,"S. cerevisiae deletion strains, locus YDR318W, strain mcm21, active compounds read low",1.01
same,normalized growth,"S. cerevisiae deletion strains, locus YDR388W, active compounds read low",1.01
same,normalized growth,"S. cerevisiae deletion strains, locus YDR502C, strain sam2, active compounds read low",1.01
same,normalized growth,[5],1.01
same,normalized growth,"S. cerevisiae deletion strains, locus YER110C, active compounds read low",1.03
same,normalized growth,"S. cerevisiae deletion strains, locus YER155C, strain BEM2, active compounds read low",1.01
same,normalized growth,"S. cerevisiae deletion strains, locus YER167W, strain BCK2, active compounds read low",1.01
same,normalized growth,"S. cerevisiae deletion strains, locus YGL078C, strain dbp3, active compounds read low",1.01
same,normalized growth,"S. cerevisiae deletion strains, locus YGL086W, strain mad1, active compounds read low",1.01
same,normalized growth,"S. cerevisiae deletion strains, locus YGL248W, strain PDE1, active compounds read low",1.01
same,normalized growth,"S. cerevisiae deletion strains, locus YGR135W, strain pre9, active compounds read low",1.01
same,normalized growth,"S. cerevisiae deletion strains, locus YGR252W, strain gcn5, active compounds read low",1.01
same,normalized growth,[8],1.01
same,normalized growth,"S. cerevisiae deletion strains, locus YHR079C, strain IRE1 (second series), active compounds read low",1.01
same,normalized growth,"S. cerevisiae deletion strains, locus YHR094C, strain hxt1, active compounds read low",1.02
same,normalized growth,"S. cerevisiae deletion strains, locus YHR129C, strain ARP1, active compounds read low",1.01
same,normalized growth,"S. cerevisiae deletion strains, locus YHR200W, strain rpn10, active compounds read low",1.02
same,normalized growth,"S. cerevisiae deletion strains, locus YIL066C, strain RNR3, active compounds read low",0.987
same,normalized growth,"S. cerevisiae deletion strains, locus YIL073C, strain SPO22, active compounds read low",1.03
same,normalized growth,"S. cerevisiae deletion strains, locus YIL125W, strain kgd1, active compounds read low",1.02
same,normalized growth,"S. cerevisiae deletion strains, locus YIR030C, strain dcg1, active compounds read low",1.01
same,normalized growth,"S. cerevisiae deletion strains, locus YJL095W, strain BCK1, active compounds read low",1.05
same,normalized growth,"S. cerevisiae deletion strains, locus YJL134W, strain LCB3, active compounds read low",1.01
same,normalized growth,"S. cerevisiae deletion strains, locus YJL168C, strain set2, active compounds read low",1.03
same,normalized growth,"S. cerevisiae deletion strains, locus YJL187C, strain SWE1 (second series), active compounds read low",1.02
same,normalized growth,[11],0.983
same,normalized growth,"S. cerevisiae deletion strains, locus YKL009W, strain mrt4, active compounds read low",1.01
same,normalized growth,"S. cerevisiae deletion strains, locus YKL068W, active compounds read low",1
same,normalized growth,"S. cerevisiae deletion strains, locus YKL085W, strain MDH1 (second series), active compounds read low",1.01
same,normalized growth,"S. cerevisiae deletion strains, locus YKL085W, strain MDH1, active compounds read low",1.01
same,normalized growth,[13],1.02
same,normalized growth,"S. cerevisiae deletion strains, locus YKR001C, strain vps1, active compounds read low",1.01
same,normalized growth,[14],1.02
same,normalized growth,"S. cerevisiae deletion strains, locus YLR058C, strain SHM2, active compounds read low",1.01
same,normalized growth,"S. cerevisiae deletion strains, locus YLR102C, strain apc9, active compounds read low",1.02
same,normalized growth,[17],1.04
same,normalized growth,"S. cerevisiae deletion strains, locus YLR268W, strain sec22, active compounds read low",1.02
same,normalized growth,"S. cerevisiae deletion strains, locus YLR330W, strain CHS5, active compounds read low",1.01
same,normalized growth,"S. cerevisiae deletion strains, locus YLR342W, strain FKS1 (second series), active compounds read low",0.995
same,normalized growth,"S. cerevisiae deletion strains, locus YLR371W, strain rom2, active compounds read low",1.02
same,normalized growth,"S. cerevisiae deletion strains, locus YLR418C, strain cdc73, active compounds read low",1.06
same,normalized growth,"S. cerevisiae deletion strains, locus YML016C, strain PPZ1, active compounds read low",0.999
same,normalized growth,"S. cerevisiae deletion strains, locus YML032C, strain rad52, active compounds read low",1.01
same,normalized growth,"S. cerevisiae deletion strains, locus YML124C, strain tub3, active compounds read low",1.01
same,normalized growth,"S. cerevisiae deletion strains, locus YMR078C, strain ctf18, active compounds read low",1.02
same,normalized growth,"S. cerevisiae deletion strains, locus YMR223W, strain ubp8, active compounds read low",1.01
same,normalized growth,[20],1.03
same,normalized growth,[21],1.06
same,normalized growth,"S. cerevisiae deletion strains, locus YNL067W, strain RPL9B, active compounds read low",1.07
same,normalized growth,[31],1.02
same,normalized growth,[22],1.03
same,normalized growth,"S. cerevisiae deletion strains, locus YNL233W, strain BNI4, active compounds read low",1.01
same,normalized growth,"S. cerevisiae deletion strains, locus YNL250W, strain rad50, active compounds read low",1.04
same,normalized growth,"S. cerevisiae deletion strains, locus YNL271C, strain bni1, active compounds read low",1.02
same,normalized growth,"S. cerevisiae deletion strains, locus YNL298W, strain CLA4, active compounds read low",1.02
same,normalized growth,"S. cerevisiae deletion strains, locus YNL307C, strain MCK1, active compounds read low",1.02
same,normalized growth,"S. cerevisiae deletion strains, locus YNR052C, strain pop2, active compounds read low",1.02
same,normalized growth,"S. cerevisiae deletion strains, locus YOL012C, strain htz1",0.797
same,normalized growth,"S. cerevisiae deletion strains, locus YOL147C, strain pex11, active compounds read low",1.02
same,normalized growth,"S. cerevisiae deletion strains, locus YOR061W, strain CKA2, active compounds read low",1.01
same,normalized growth,"S. cerevisiae deletion strains, locus YOR069W, strain VPS5, active compounds read low",1.01
same,normalized growth,"S. cerevisiae deletion strains, locus YOR136W, strain idh2, active compounds read low",1.02
same,normalized growth,"S. cerevisiae deletion strains, locus YOR144C, strain elg1, active compounds read low",1.02
same,normalized growth,"S. cerevisiae deletion strains, locus YOR184W, strain ser1, active compounds read low",1.02
same,normalized growth,"S. cerevisiae deletion strains, locus YOR316C, strain cot1, active compounds read low",1.02
same,normalized growth,[27],1
same,normalized growth,"S. cerevisiae deletion strains, locus YPR119W, strain clb2, active compounds read low",1.02
same,normalized growth,"S. cerevisiae deletion strains, locus YPR141C, strain kar3, active compounds read low",1.03
same,normalized growth,"S. cerevisiae deletion strains, locus YPR163C, strain tif3, active compounds read low",1.01
same,normalized growth,"S. cerevisiae deletion strains, locus YPR167C, strain met16, active compounds read low",1.01
same,normalized growth,"S. cerevisiae deletion strains, strain wtn01, active compounds read low",1.01
same,normalized growth,[29],1.02
